Hits are enriched below; roughly 13% of the tested compounds scored in any of these assays.
HADH2 inhib: qHTS Assay for Inhibitors of HADH2 (Hydroxyacyl-Coenzyme A Dehydrogenase, Type II) | recombinant HADH2, NADH fluorescence, beta-hydroxybutyryl-CoA | Potency, µM (top dose mostly 57.1 µM), for inactives: at the highest dose activity change, negative = inhibition, actives largely listed as inhibitors | 73,000 compounds, 3.4% hits | AID 886, 2007; also: potency is read from the fitted curve at half-maximal effect; % is scaled to controls: 0 for no effect and ±100 for the full control effect; nearly all actives have a fitted effect of over 60% in size
Target sequence (Q99714 whole entry, looked up, one chain of several): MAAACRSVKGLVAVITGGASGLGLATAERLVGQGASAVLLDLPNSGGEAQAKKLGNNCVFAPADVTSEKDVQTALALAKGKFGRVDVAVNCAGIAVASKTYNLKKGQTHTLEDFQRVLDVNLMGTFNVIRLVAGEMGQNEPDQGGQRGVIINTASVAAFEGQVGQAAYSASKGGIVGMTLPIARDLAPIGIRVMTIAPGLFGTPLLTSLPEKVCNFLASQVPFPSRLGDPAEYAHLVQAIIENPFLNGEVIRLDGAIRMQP
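Buffer 100 mM Tris-HCl pH 9.0/0.01% Tween-20; HADH2 20 nM; NAD+ 1 mM; beta-hydroxybutyryl-CoA 90 uM (all final). 15 min cpd preincubation, RT.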
4MU fluor: qHTS Assay for Spectroscopic Profiling in 4-MU Spectral Region. compound autofluorescence, 340/450 nm, 4-MU equivalents; hits give high values. max dye-equivalent concentration, M. 59,000 compounds, 11% hits. AID 589, 2007; in the data active = max dye-equivalent concentration above about 10 nM; inconclusive = mostly about 1.1 nM to 9.6 nM
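Compounds in 100 mM Tris, pH 8.0, sat 15 min at room temperature before fluorescence was read at 340 nm excitation/450 nm emission; a per-plate six-point 4-MU standard curve converted signals to dye-equivalent concentration at each compound concentration.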
A350 autofl: qHTS Assay for Spectroscopic Profiling in A350 Spectral Region | Compound autofluorescence, 340/450 nm, Alexa 350 dye-equivalents; hits give high values | max dye-equivalent concentration, M | 59,000 compounds, 11% hits | AID 590, 2007; in the data active = max dye-equivalent concentration above about 10 nM; inconclusive = mostly about 1.1 nM to 9.6 nM
AID923: qHTS Assay for Allosteric/Competitive Inhibitors of Caspase-1: Spectroscopic Profiling in AFC Spectral Region; compound fluorescence, AFC spectral region (405/520 nm); Potency, µM (series often up to 57.5 µM), without a hit: at the top dose fluorescence increase, most hits filed as activators; 75,000 compounds, 1.1% hits; AID 923, 2007; also: potency is read from the fitted curve at half-maximal effect; 0% is about no effect
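Baseline compound fluorescence (AFC region, 405 nm ex/520 nm em) taken from the intercept of kinetic reads with 50 nM caspase-1 and 5 uM Ac-WEHD-AFC; normalized to an on-plate AFC standard curve; compounds titrated up to 57 uM.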
HSD17B inhib: qHTS Assay for Inhibitors of HSD17B4, hydroxysteroid (17-beta) dehydrogenase 4; Potency, µM (titrated, usually from 57.1 µM), inactives show top-dose activity change, negative = inhibition, most hits filed as inhibitors; 75,000 compounds, 7.6% hits; recombinant HSD17B10, NADH fluorescence kinetic; 3-hydroxyacyl-CoA dehydrogenase type-2 (Homo sapiens), Q99714;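 also: the protocol describes HADH2 (HSD17B10) and not the HSD17B4 of the title; potency is read from the fitted curve at half-maximal effect; % is scaled to controls: 0 for no effect and ±100 for the full control effect; nearly all actives have a fitted effect of over 70% in size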
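Activity followed as NADH fluorescence increase (ex 360, em 450 nm) every 30 seconds for 4 min, using final 90 uM beta-hydroxybutyryl CoA and 1 mM NAD+. Recombinant His-tagged enzyme, 20 nM, pH 9.0 Tris buffer, 15 min compound preincubation.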
An asterisk follows results filed as active; i = inactive; ? = inconclusive; / = not tested or not shown; ! = repeats disagree; [ ] = dose if it differs, or a comment. Unless noted, calls follow the shape of the dose curve; as a rule, active = well fitted curve in the direction sought with a large enough effect; inconclusive = small, poorly fitted or top-dose-only effect, or another doubt; inactive = no such curve, though single readings can be large; an effect the other way counts as inactive or inconclusive.

SMILES	HADH2 inhib	4MU fluor	A350 autofl	AID923	HSD17B inhib
CCOc1ccccc1-c1nc(-c2ccc(NC(=O)Cc3ccc(OC)cc3)cc2)no1	56.0%	i	i	1.6%	?
COc1ccc(CC(=O)Nc2ccc(-c3noc(-c4cc(OC)c(OC)c(OC)c4)n3)cc2)cc1	-0.8%	i	i	-0.8%	31.6µM*
CCC(=O)[C@]12O[C@@]3(C4C(=O)OCCC41)N(CC)C(C)=C(C(=O)OC)C(c1ccccc1)N3C2=O (stereo partly specified)	-2.0%[11.4 µM]	/	/	-1.6%[11.5 µM]	-1.9%[11.4 µM]
Cc1nc(NCc2ccccc2)c2nc(-c3ccccc3)n(CCN(C)C)c2n1	?	/	/	0.3%	31.6µM*
Cc1[nH]nc2c1C1(CCN(Cc3ccccc3)CC1)C(C#N)=C(N)O2	-12.3%	1.56e-08M*	1.89e-08M*	12.4%	2.0%
COCCNc1nc(C)nc2c1nc(-c1ccccc1)n2C1CCN(Cc2ccccc2)C1 (stereo unspecified)	-17.2%	/	/	0.0%	31.6µM*
O=C(c1cc(C(F)(F)F)cc(C(F)(F)F)c1)N1CCC2(CC1)CN(c1ccccc1)C2	?	i	i	-2.6%	-7.5%
CCCn1c(C)nc2c(N3CCOCC3)nc(C)nc21	15.7%	/	/	1.6%	-6.5%
Cc1cc2ncc(C(=O)Nc3ccccc3)c(C)n2n1	0.4%	i	i	0.3%	9.2%
O=C(Oc1ccc(Cl)c2cccnc12)N1CCCCC1	-6.5%	i	i	-0.3%	?
Cc1ccc(CNC(=O)c2ccc(Cn3nc(C)c(Cl)c3C)o2)cc1	?	i	i	-0.1%	20µM*
COc1ccc(S(=O)(=O)Nc2ccccc2C(=O)NCc2ccco2)cc1	?	?	?	1.2%	31.6µM*
Clc1ccccc1-c1cncnc1NCc1cccs1	?	i	i	3.0%	-3.2%
N#Cc1cccc(-c2nc(NCc3ccccc3)c3ccccc3n2)c1	3.5%	i	i	0.8%	?
CCc1ccc(NC(=O)c2cc(-c3ccc(OC)cc3)on2)cc1	?	i	?	0.3%	25.1µM*
COC(=O)[C@@H]1CC[C@H](C)[C@@H](c2ccc(C)cc2)N1C(=O)c1ccc(/C=N\O[C@@H]2O[C@H](COC(C)=O)[C@H](OC(C)=O)[C@H](OC(C)=O)[C@H]2OC(C)=O)cc1	4.2%[11.4 µM]	/	/	-4.2%[11.5 µM]	-4.0%[11.4 µM]
CCCCN1C(=O)/C(=C2\SC(N3CCCCC3)=NC2=O)c2ccccc21	20µM*	/	/	-2.3%	-25.9%
CC1(C)CC(=O)c2sc(NC(=O)CN3CCOCC3)nc2C1	-13.2%	2.47e-08M*	2.17e-08M*	1.6%	-24.3%
CCOC(=O)c1cccc(N2C(=O)c3ccccc3S2(=O)=O)c1	-9.2%	2.22e-08M*	2.04e-08M*	1.5%	-17.1%
CC(C)=CCc1c(O)cc2oc(C)cc(=O)c2c1O	/	/	/	0.1%	-0.5%
CCOC(=O)c1cccc(-n2c(C)nc3ccccc3c2=O)c1	8.5%	i	i	-0.5%	-5.4%
COc1ccc(C(=O)N2CCC3(CCN(CC(C)C)CC3)CC2)cc1	5.1%	i	i	2.8%	6.5%
CC(C)c1[nH]nc2c1C1(CCN(Cc3ccccc3)CC1)C(C#N)=C(N)O2	2.6%	i	i	13.7%	?
O=C1Nc2ccc(I)cc2/C1=C/c1cc(Br)c(O)c(Br)c1	12.6µM*	i	i	-2.6%	7.94µM*
COC(=O)c1ccccc1NC(=O)c1ccc2c(c1)C(=O)N(Cc1ccco1)C2=O	-20.5%	4.46e-08M*	5.97e-08M*	-1.2%	?
SMILES	HADH2 inhib	4MU fluor	A350 autofl	AID923	HSD17B inhib
CCCc1[nH]nc2c1C1(CCN(C(=O)OCc3ccccc3)CC1)C(C#N)=C(N)O2	-6.8%	2.06e-08M*	2.78e-08M*	-0.9%	-5.4%
COC(=O)Cn1c2c(c3cc(C)ccc31)CCCC2	?	i	i	-1.2%	31.6µM*
COc1ccc(CNC(=O)c2cc(-c3ccccc3OC)on2)cc1	1.0%	i	i	-1.5%	-13.9%
O=C1N=C(N2CCOCC2)S/C1=C1\C(=O)N(Cc2ccccc2)c2ccc(Br)cc21	9.6%	i	i	1.0%	3.4%
COc1cc(OC)c(/C=C2/C(=O)Nc3ccccc32)c(OC)c1	-6.5%	i	i	0.8%	2.7%
COc1ccccc1-c1cc(C(=O)NCc2ccccc2)no1	-1.1%	i	i	0.2%	25.1µM*
CCN(CC)CCn1c(-c2ccccc2)nc2c(NCc3ccccc3)nc(C)nc21	?	/	/	0.1%	20µM*
COc1ccccc1-c1cc(C(=O)NCc2ccc(Cl)cc2)no1	?	i	i	-0.5%	-9.2%
COc1ccccc1-c1cc(C(=O)NCc2ccc(F)cc2)no1	0.5%	1.07e-08M*	1.24e-08M*	3.3%	-5.6%
CC(C)[C@](N)(C(=O)O)c1ccccc1	13.1%[11.4 µM]	i	i	0.7%[11.5 µM]	7.4%[11.4 µM]
CCOC(=O)CCN1C(=O)[C@H]2[C@H]3[C@H](O)[C@H](O)C/C(=N/NC(=O)OCC)[C@@H]3CC[C@@H]2C1=O	-1.5%[11.4 µM]	/	/	0.8%[11.5 µM]	9.3%[11.4 µM]
COc1c(O)cc2oc3cc(O)c(CC=C(C)C)c(O)c3c(=O)c2c1CC=C(C)C	-7.6%	i	i	-2.8%	10µM*!
COc1ccc(OC)c(C(c2nnnn2Cc2ccccc2)N2CCC(C(N)=O)CC2)c1 (stereo unspecified)	18.5%	i	i	0.1%	3.2%
CCc1ccccc1NS(=O)(=O)c1ccc2[nH]cc(C(=O)NCc3ccco3)c(=O)c2c1	-22.6%	i	i	0.6%	31.6µM*
COCCNc1nc(C)nc2c1nc(-c1ccccc1)n2CCN(C)C	?	/	/	2.4%	31.6µM*
CCc1ccc2[nH]c(=O)c(C(c3nnnn3Cc3ccccc3)N3CCOCC3)cc2c1 (stereo unspecified)	-16.9%	4.22e-08M*	3.73e-08M*	3.2%	-22.8%
CCN(CC)CCn1c(-c2ccccc2)nc2c(N3CCOCC3)nc(C)nc21	?	/	/	13.6%	?
O=C(Oc1ccc(Cl)c2cccnc12)N1CCOCC1	31.6µM*	i	i	0.7%	25.1µM*
Cc1c(C(=O)O)cnc2cc(-c3ccc(Cl)cc3)nn12	2.5%	/	/	-1.6%	25.1µM*
c1ccc2c(c1)CCC[C@@H]2C1=NCCN1	3.6%[25.6 µM]	i	i	-0.3%[25.7 µM]	1.4%[25.6 µM]
COc1ccc(C(=O)Nc2ccccc2C(=O)NCc2ccco2)cc1OC	16.0%	1.99e-07M*	2.5e-07M*	0.8%	?
Cc1ccccc1CNS(=O)(=O)c1ccc2c(c1)OCCO2	0.9%	1.2e-08M*	1.76e-08M*	0.9%	-2.2%
N#CC1=C(N)N2C(=C(C#N)C13CCN(Cc1ccccc1)CC3)Nc1ccccc12	-14.7%	9.55e-08M*	9.86e-08M*	10.3%	?

Bioassay records as filed in PubChem.
